An excerpt weighted towards active compounds, which were near 3.3% of everything screened.
AmpC no deterg = qHTS Inhibitors of AmpC Beta-Lactamase (assay without detergent). AmpC nitrocefin hydrolysis, absorbance 480 nm, 0.0001% Triton. AID 485341, 2010. Potency, µM (top dose mostly 57.1 µM), for the others: at the top dose activity change, negative = inhibition, usual class: inhibitors. P00811. 0.52% of 330,000 active;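 note: plate controls were no compound for no effect and no enzyme for full effect; nearly all actives have a fitted effect of over 20% in size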
Target sequence (P00811 whole entry, looked up): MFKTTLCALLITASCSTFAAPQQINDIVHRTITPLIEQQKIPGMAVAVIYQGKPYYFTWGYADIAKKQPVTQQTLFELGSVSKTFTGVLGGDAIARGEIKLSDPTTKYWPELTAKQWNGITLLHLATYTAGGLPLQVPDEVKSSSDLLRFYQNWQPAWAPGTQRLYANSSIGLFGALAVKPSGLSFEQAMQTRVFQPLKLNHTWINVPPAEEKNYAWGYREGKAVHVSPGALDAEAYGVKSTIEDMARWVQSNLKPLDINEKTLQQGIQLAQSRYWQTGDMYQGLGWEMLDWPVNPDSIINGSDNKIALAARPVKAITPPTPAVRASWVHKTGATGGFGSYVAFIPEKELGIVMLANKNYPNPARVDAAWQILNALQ
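20 mM phosphate pH 7.0 + 0.01% (detergent screen) or 0.0001% Triton X-100; 5.3 nM AmpC reagent; cpd preinc 15 min RT; nitrocefin (800 uM stock) to start; A480 q20 s × 4 min; Activity was normalised to no-enzyme and no-compound control wells.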
AmpC detergent = qHTS Inhibitors of AmpC Beta-Lactamase (assay with detergent); P00811; AmpC hydrolysis of nitrocefin, absorbance 480 nm, 0.01% Triton; Potency, µM (titrated, usually from 114 µM), inactives show top-dose activity change, negative = inhibition, usual class: inhibitors; 0.041% of 370,000 active; AID 485294, 2010;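 note: 0% = no-compound wells and -100% = no-enzyme wells; nearly all actives have a fitted effect of over 25% in size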
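20 mM phosphate pH 7.0 + 0.01% (detergent screen) or 0.0001% Triton X-100; 5.3 nM AmpC reagent; cpd preinc 15 min RT; nitrocefin (800 uM stock) to start; A480 q20 s × 4 min; Activity was normalised to no-enzyme and no-compound control wells.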
Sm TGR inh = qHTS Assay for the Inhibitors of Schistosoma Mansoni Peroxiredoxins. Schistosoma mansoni thioredoxin glutathione reductase (TGR), Q962Y6. purified TGR, DTNB reduction, TNB absorbance 405 nm. Potency, µM (highest dose often 114 µM), without a hit: at the top dose activity change, negative = inhibition, hits mostly inhibitors. 3% of 360,000 active. AID 485364, 2010; note: nearly all actives have a fitted effect of over 60% in size
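TGR 20 nM + NADPH 100 uM (dispensed conc.), cpd preinc 15 min RT; start with NADPH (500 uM addition) then DTNB (15 mM addition). Kinetic TNB absorbance, 405 nm filter. Four-parameter Hill fit across titration.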
Numbers without * were called inactive; u = inconclusive; x = no result shown. Calls come from the whole dose curve; as a rule, active = well fitted curve in the direction sought with a large enough effect; inconclusive = small, poorly fitted or top-dose-only effect, or another doubt; inactive = no such curve, though single readings can be large; an effect the other way counts as inactive or inconclusive. Unless noted, % is set by controls: 0 for no effect and ±100 for the full control effect; potency is the fitted concentration of half-maximal effect.

SMILES | AmpC no deterg | AmpC detergent | Sm TGR inh
COc1ccc(/C=N/NC(=O)CN(c2ccc(OC)cc2)S(=O)(=O)c2ccccc2)cc1 | -23.0% | 7.0% | 0.8%
Cc1ccc(Cl)cc1N1C(=O)CC(Sc2ncccn2)C1=O (configuration not stated) | -17.2% | 1.6% | 25.1µM*
CN(C)c1ccc(/C=C/C(=O)c2ccccc2O)cc1 | -43.1% | 6.0% | -2.9%
Cc1ccc(C)c(NC(=O)CSc2sc3c(O)cc(=O)[nH]c3c2C#N)c1 | -38.6% | -0.4% | -1.3%
CCCCn1c(CNC(=O)CCC)nc2ccccc21 | 7.08µM* | -12.1% | 5.3%
CS(=O)(=O)c1ccc(C(=O)Nc2ccc(N3CCOCC3)cc2)c(Cl)c1 | -12.9% | -1.8% | -16.4%
CCOC(=O)c1cnn(-c2cccc(F)c2)c1C1CCNCC1 | x | -1.3% | 44.7µM*
CCOc1ccc(NC(=O)CSc2nccn2C2CCCC2)cc1 | x | -4.4% | 6.3%
CC(C)N(CCNS(=O)(=O)c1ccc(Cl)cc1)C(C)C | -7.6% | 1.2% | 0.0%
O=C1NCCN(Cc2c(F)cccc2Cl)C1CC(=O)N1CCCO1 (configuration not stated) | -4.6% | -3.6% | 28.2µM*
CCc1ccc(C(=O)NC(=S)Nc2ccc(N3CCOCC3)cc2)cc1 | -0.4% | -1.4% | u
Cc1csc2nc(-c3cccc(NC(=O)c4ccccc4F)c3)cn12 | x | 17.7% | -1.1%
NCCCn1c(C(=O)c2cc(Cl)c(N)c(Cl)c2)c2ccccc2[n+]1[O-] | 5.5% | -8.6% | 35.5µM*
COc1ccc(NC(=O)CCn2nc(-c3ccccc3OC)c3c(C)cc(C)nc32)cc1 | x | 15.6% | -2.5%
CSc1sc(C)cc1C1C(C#N)=C(N)N(c2cccnc2)C2=C1C(=O)CC(C)(C)C2 (configuration not stated) | 36.4% | 0.2% | -16.9%
COc1ccccc1-c1cn[nH]c1-c1ccc(OCc2ccc(F)cc2)cc1O | 7.08µM* | 4.1% | -0.1%
Cc1nn(C(=O)c2ccc(Br)cc2)c(C)c1S(=O)(=O)N1CCOCC1 | x | 1.0% | u
CCC(C)Sc1oc(-c2ccco2)nc1S(=O)(=O)c1ccc(C)cc1 (configuration not stated) | x | 28.3% | 14.6%
O=C1N=C(N2CCOCC2)S/C1=C/c1ccc(-c2ccc(F)cc2)o1 | 0.6% | -7.2% | -27.2%
CCc1nn2c(-c3ccccc3OC)ccnc2c1-c1ccc(F)cc1 | x | -2.9% | 1.5%
Cc1nc([N+](=O)[O-])c(Sc2nc3ccccc3n2C)n1Cc1ccccc1 | -12.0% | -7.0% | 8.91µM*
CC(/C=C/c1ccco1)=N\NC(=O)c1cc(Cl)ccc1O | -52.9% | -0.2% | 8.91µM*
CC(=O)Oc1cccc(N2C(=O)C3C4C=CC(CC4)C3C2=O)c1 (configuration not stated) | -4.2% | -19.7% | 44.7µM*
CCc1ccc(CCC(=O)Nc2nnc(C)s2)o1 | -2.2% | -1.5% | u
Cc1ccc(NC(=O)Cn2c(=O)n(Cc3ccco3)c(=O)c3sc4ccccc4c32)c(C)c1 | x | 14.1% | -10.0%
SMILES | AmpC no deterg | AmpC detergent | Sm TGR inh
CCOC(=O)N1CCN(C(=O)CN(c2cccc(Cl)c2)S(=O)(=O)c2ccccc2)CC1 | x | -3.4% | -0.6%
COc1ccc(NC(=O)CSc2c(C(C)C)cnc3c2c(=O)n(C)c(=O)n3C)c(OC)c1 | x | 4.6% | 0.3%
O=C1ON=C(c2ccc(Cl)cc2)/C1=C/c1ccc(O)cc1 | -12.4% | 6.9% | 22.4µM*
COCCCNC(=O)c1ccc2c(c1)N=C(C)c1c(C)ccc(C)c1S2 | x | 16.4% | 0.1%
Cc1ccc(C)c(Cn2nnc(C(=O)NCc3ccccc3)c2N)c1 | x | 16.6% | 2.3%
CCOc1ccccc1NC(=O)N(Cc1ccc(C)o1)C1CCN(C(C)=O)CC1 | x | -4.4% | -0.6%
COc1ccc(OC)c(C2C(C(=O)N3CCCCC3)=C(C)Nc3nc4ccccc4n32)c1 (configuration not stated) | x | 2.7% | 7.2%
S=C(NCc1ccco1)Nc1ccc(Cl)cc1 | -23.8% | -9.4% | u
Cc1ccc(CN2C(=O)C3(SCC(=O)N3c3ccc(C)c(C)c3)c3ccccc32)cc1 (configuration not stated) | x | 0.9% | -13.7%
CCOc1ccc(N2C(=O)CC(Sc3n[nH]c(-c4ccccc4)n3)C2=O)cc1 (configuration not stated) | -30.1% | -2.5% | 0.631µM*
CC1(C)CC(=O)C(C(C2=C(O)CC(C)(C)CC2=O)c2ccc(Br)s2)C(=O)C1 (configuration not stated) | -28.5% | u | 10µM*
Cc1ccc(CNC(=O)C2CC3Cn4c(nc5ccccc54)C3N2C)o1 (configuration not stated) | -4.3% | -2.6% | 35.5µM*
CCC(=O)NC(c1cccs1)c1ccc2cccnc2c1O (configuration not stated) | -12.9% | 3.0% | 0.4%
CN(Cc1ccccc1)c1nc2c(S(=O)(=O)c3cccc(Cl)c3)nnn2c2ccsc12 | x | -1.8% | 1.5%
O=C1COc2ccc(C(=O)COC(=O)/C=C/c3ccco3)cc2N1 | -19.0% | u | 12.6µM*

Compound activity (PubChem)
